# Source: PubChem BioAssay (EPA / NIEHS)
# Records with an inconclusive call do not appear. The source made the active and inactive calls. How the source made its calls, unless noted: active means hit-call score of the fitted dose curve at least 0.9, where 1 is the maximum; inactive means score below 0.9. Peptide text beside a SMILES is read from it.
# Key:
# [1] = CCTE_Shafer_MEA_acute_firing_rate_mean: CCTE's Neural Acute Assay for Mean Firing Rate, Shafer Lab (AID 2284009);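 further: analyzed for loss of signal so actives lower firing rate relative to DMSO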
# In short: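 Spontaneous spiking of primary rat cortical networks, DIV 13/15, 37 C. Compound 0.03-40 uM, n ≥3 wells; 40 min baseline vs 40 min treated. Endpoint fitted in loss-of-signal direction against DMSO.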
# [2] = CCTE_Harrill_HTTr_Viability_MCF7: CCTE's 6-hour Cell Viability Assessment for the High-Throughput Transcriptomics (HTTr) Platform, in MCF-7 cells cultured in DMEM + 10% fetal bovine serum, Harrill Lab (AID 2284010)
# In short: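 PI exclusion, high-content imaging; 8-pt dilution series, 6 h exposure; bidirectional fit vs DMSO (neg. ctrl/baseline); gain of signal = loss of membrane integrity.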
# [3] = CCTE_Harrill_HTTr_Apoptosis_MCF7: CCTE's 6-hour Apoptosis Assessment for the High-Throughput Transcriptomics (HTTr) Platform, in MCF-7 cells cultured in DMEM + 10% fetal bovine serum, Harrill Lab (AID 2284011)
# In short: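 Apoptosis in MCF-7 cells grown in DMEM with 10% fetal bovine serum was scored after a six hour exposure by high content imaging of caspase-3/7 activation (CellEvent Caspase 3/7 Green), with DMSO serving as negative control and baseline.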
# [4] = CCTE_Shafer_MEA_acute_burst_number: CCTE's Neural Acute Assay for Single-Electrode Bursts, Shafer Lab (AID 2284013)
# In short: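 Burst totals were derived with adaptive spike detection (8x rms threshold) on filtered signals from rat cortical cultures; change relative to pre-treatment baseline after 40-min compound exposure (0.03-40 uM) was fitted in the negative direction against DMSO.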
# [5] = CCTE_Shafer_MEA_acute_burst_duration_mean: CCTE's Neural Acute Assay for Mean Burst Duration, Shafer Lab (AID 2284014);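 further: hits are decreases in mean burst duration relative to DMSO controls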
# In short: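 Acute exposure of mature rat cortical networks (DIV 13 or 15) grown on microelectrode arrays to 0.03-40 uM compound. Mean burst duration compared with the 40-min pre-dose baseline over a 40-min post-dose recording at 37 C.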
# [6] = CCTE_Shafer_MEA_acute_per_burst_spike_number_mean: CCTE's Neural Acute Assay for Average Number of Spikes Per Burst, Shafer Lab (AID 2284015);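 further: hits are decreases in mean spikes per burst versus baseline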
# In short: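 Read-out: percent change in mean spikes per burst, each well's post-exposure 40-min recording versus its own 40-min baseline. Rat cortical cultures, DIV 13 or 15, compounds 0.03-40 uM; DMSO is negative control, loss-of-signal fitting.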
# [7] = CCTE_Shafer_MEA_acute_interburst_interval_mean: CCTE's Neural Acute Assay for Mean Interburst Interval, Shafer Lab (AID 2284016);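 further: percent change of mean interburst interval versus each well's own pre-dose baseline; curves fitted for decrease in interburst interval relative to DMSO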
# In short: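 Rat cortical cultures, DIV 13/15; 20 min equilibration, 40 min baseline, compound 0.03-40 uM, 40 min re-recording, 37 C. Spikes detected at 8x rms noise (300-5000 Hz band-pass). Endpoint: % change in interburst interval, fitted in loss direction vs DMSO.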
# [8] = CCTE_Shafer_MEA_acute_burst_percentage_mean: CCTE's Neural Acute Assay for Percentage of Spikes in a Burst, Shafer Lab (AID 2284017)
# In short: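 Rat cortical cultures, DIV 13/15, 37 C. Spikes detected at 8x rms noise (300-5000 Hz band-pass). Burst spikes/total spikes averaged across electrodes per well; % change post- vs pre-treatment (40 min each), loss-of-signal fit vs DMSO.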
# [9] = CCTE_Shafer_MEA_acute_burst_percentage_std: CCTE's Neural Acute Assay for Standard Deviation of Burst Percentage, Shafer Lab (AID 2284018);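 further: fitted in the negative direction so actives lower burst percentage SD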
# In short: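 Primary rat cortical neurons on 16-electrode MEA wells were recorded 40 min at baseline (DIV 13 or 15), then 40 min after compound (0.03-40 uM), at 37 C. Well value is SD across electrodes of spikes-in-bursts/total spikes; endpoint is percent change, DMSO-referenced.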
# [10] = CCTE_Shafer_MEA_acute_per_network_burst_spike_number_std: CCTE's Neural Acute Assay for Standard Deviation of Number of Spikes in a Network Burst, Shafer Lab (AID 2284020);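 further: fitted for decrease in spike-number SD versus DMSO so actives lower it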
# In short: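 Acute MEA exposure, rat cortical neurons, 0.03-40 uM. Per-well % change versus own baseline; DMSO as negative control.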
# [11] = CCTE_Shafer_MEA_acute_network_burst_percentage: CCTE's Neural Acute Assay for Percentage of Network Bursts, Shafer Lab (AID 2284022);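 further: curves fitted for loss so actives lower network burst percentage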
# In short: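 On DIV 13 or 15, at least three wells of rat cortical neurons per compound are dosed at 0.03-40 uM. Spontaneous firing is detected at 8x rms noise for 40 min before and after dosing at 37 C. The percent change in network-burst spike share is reported.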
# [12] = CCTE_Shafer_MEA_acute_cross_correlation_area: CCTE's Neural Acute Assay for Area of Cross Correlation, Shafer Lab (AID 2284024);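 further: rat primary cortical neuron networks on 48-well MEA at DIV 13 or 15 with 40 min exposure; area under pooled inter-electrode spike cross-correlation near zero lag as percent change from own baseline; curves fitted for loss of cross-correlation area so actives lower synchrony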
# In short: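 Extracellular recordings from cultured rat cortical neurons measure network synchrony as cross-correlation area; each well's post-compound value (0.03-40 uM, 40 min) is compared with its own 40 min baseline to give percent change.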
# [13] = CCTE_Shafer_MEA_acute_cross_correlation_HWHM: CCTE's Neural Acute Assay for Cross Correlation at Half Width at Half Maximum, Shafer Lab (AID 2284026);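 further: spontaneous network firing of rat primary cortical neurons on multiwell microelectrode arrays; percent change per well from pre-dose baseline in spike cross-correlogram half width; hits are a decrease in cross-correlogram half width relative to DMSO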
# In short: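 Percent change in cross-correlogram half width at half maximum, narrower meaning more synchrony, was derived per well from paired 40-min recordings before and during exposure to 0.03-40 uM compound in rat cortical cultures at 37 C.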
# [14] = CCTE_Shafer_MEA_acute_synchrony_index: CCTE's Neural Acute Assay for Synchrony, Shafer Lab (AID 2284027);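 further: network synchrony index of spontaneous spiking in primary rat cortical neurons on MEAs; fitted for loss of signal so actives lower synchrony relative to DMSO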
# In short: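 Rat cortical cultures, DIV 13/15; spikes detected at 8x rms noise, 300-5000 Hz band-pass. Compound 0.03-40 uM, ≥3 wells; 40-min pre- and post-exposure recordings, 37 C. Readout: % change in synchrony index; loss-of-signal fit vs DMSO.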
# [15] = target: Ratio of Nucleoli Translocation and Cytoplasm, AR (gene 367) (UniProt P10275); assay: UPITT_HCI_U2OS_AR_TIF2_Nucleoli_Cytoplasm_Ratio_Antagonist: University of Pittsburgh U2OS Androgen Receptor-Transcriptional Intermediary Factor 2 (AR-TIF2) Antagonism High Content Imaging Assay for Ratio of Nucleoli Translocation and Cytoplasm (AID 2283999; active means hit-call score of the fitted dose curve at least 0.9, where 1 is the maximum;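 further: antagonists lower the DHT-driven ratio of nucleolar to cytoplasmic red signal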)
# Chain of Ratio of Nucleoli Translocation and Cytoplasm, AR (gene 367) (P10275 whole entry, looked up): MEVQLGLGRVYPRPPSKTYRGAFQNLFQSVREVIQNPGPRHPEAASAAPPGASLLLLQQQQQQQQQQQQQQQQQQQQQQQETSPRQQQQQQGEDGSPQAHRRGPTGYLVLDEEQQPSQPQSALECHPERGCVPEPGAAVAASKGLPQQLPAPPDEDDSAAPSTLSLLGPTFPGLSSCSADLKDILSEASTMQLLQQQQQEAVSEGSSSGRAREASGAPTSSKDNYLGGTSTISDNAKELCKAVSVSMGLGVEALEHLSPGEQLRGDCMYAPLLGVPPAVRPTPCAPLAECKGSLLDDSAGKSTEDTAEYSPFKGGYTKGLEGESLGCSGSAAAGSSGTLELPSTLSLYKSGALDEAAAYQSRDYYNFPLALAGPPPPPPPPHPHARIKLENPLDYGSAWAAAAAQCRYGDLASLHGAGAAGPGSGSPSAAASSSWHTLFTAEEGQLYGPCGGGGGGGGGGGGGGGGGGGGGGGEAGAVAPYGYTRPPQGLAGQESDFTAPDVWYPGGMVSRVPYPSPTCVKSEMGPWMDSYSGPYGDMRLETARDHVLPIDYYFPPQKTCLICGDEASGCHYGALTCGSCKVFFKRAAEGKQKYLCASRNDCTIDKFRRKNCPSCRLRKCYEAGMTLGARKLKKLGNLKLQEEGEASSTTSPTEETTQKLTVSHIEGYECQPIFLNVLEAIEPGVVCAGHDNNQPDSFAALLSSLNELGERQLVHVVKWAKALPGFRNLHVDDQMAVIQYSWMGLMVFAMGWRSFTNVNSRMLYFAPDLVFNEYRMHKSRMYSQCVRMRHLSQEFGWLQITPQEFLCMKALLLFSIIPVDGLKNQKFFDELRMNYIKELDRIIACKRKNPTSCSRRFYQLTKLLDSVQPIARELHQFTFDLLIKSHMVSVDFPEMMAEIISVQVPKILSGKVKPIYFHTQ
# In short: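 Read-out is the ratio of nucleolar to cytoplasmic AR-RFP fluorescence, imaged by high-content microscopy in U2OS cells coexpressing TIF2-GFP. Single-point 20 uM screen, triplicate confirmation, then 0.195–50 uM dose response; activity referenced to DHT baseline.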
# [16] = target: Ratio of Nucleoli Translocation and Cytoplasm, AR (gene 367) (UniProt P10275); assay: UPITT_HCI_U2OS_AR_TIF2_Nucleoli_Cytoplasm_Ratio_Agonist: University of Pittsburgh U2OS Androgen Receptor-Transcriptional Intermediary Factor 2 (AR-TIF2) Agonism High Content Imaging Assay for Ratio of Nucleoli Translocation and Cytoplasm (AID 2284000; active means hit-call score of the fitted dose curve at least 0.9, where 1 is the maximum;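 further: hits raise the red nucleolar to cytoplasm ratio above vehicle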)
# In short: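 Primary screen at 20 uM final (0.2% DMSO), then triplicate confirmation and dose-response from 0.195 to 50 uM final (0.5% DMSO). Cells: U2OS with AR-RFP and TIF2-GFP. Endpoint is the nucleoli/cytoplasm red-fluorescence ratio, gain-of-signal vs DMSO.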
# [17] = CCTE_Harrill_HTTr_CellCount_MCF7: CCTE's Cell Proliferation Assessment for the High-Throughput Transcriptomics (HTTr) Platform, Harrill Lab (AID 2284012; active means hit-call score of the fitted dose curve at least 0.9, where 1 is the maximum;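 further: count of Hoechst-stained nuclei per well by high-content imaging in MCF-7 cells; cells exposed to compound for six hours; intended direction is loss of nuclei count meaning fewer cells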)
# In short: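 Readout: Hoechst nuclear count by high-content imaging. MCF-7, 8-point dilution series, 6 h exposure. Bidirectional fit vs DMSO baseline.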
smiles,measurement,setting,value
CCCC(C)C(=O)OCC (configuration not stated),outcome,[1],inactive
same,outcome,[2],inactive
same,outcome,[3],inactive
same,outcome,[4],inactive
same,outcome,[5],inactive
same,outcome,[6],inactive
same,outcome,[7],inactive
same,outcome,[8],inactive
same,outcome,[9],inactive
same,outcome,[10],inactive
same,outcome,[11],inactive
same,outcome,[12],inactive
same,outcome,[13],inactive
same,outcome,[14],inactive
CC(C)=CCl,outcome,[2],inactive
same,outcome,[3],inactive
COC(=O)[C@H](Cc1ccccc1)NC(=O)[C@@H](N)CC(=O)O (H-Asp-Phe-OMe),outcome,[1],inactive
same,outcome,[4],inactive
same,outcome,[5],inactive
same,outcome,[6],inactive
same,outcome,[7],inactive
same,outcome,[8],inactive
same,outcome,[9],inactive
same,outcome,[10],inactive
same,outcome,[11],inactive
same,outcome,[12],inactive
same,outcome,[13],inactive
same,outcome,[14],inactive
CC/C=C\CCOC(=O)c1ccccc1O,outcome,[1],inactive
same,outcome,[2],inactive
same,outcome,[3],inactive
same,outcome,[4],inactive
same,outcome,[5],inactive
same,outcome,[6],inactive
same,AC50,[7],15 µM (active)
same,outcome,[8],inactive
same,outcome,[9],inactive
same,outcome,[10],inactive
same,outcome,[11],inactive
same,outcome,[12],inactive
same,outcome,[13],inactive
same,outcome,[14],inactive
CCc1cccc(C)c1N,outcome,[15],inactive
CCC(C)c1ccccc1 (configuration not stated),outcome,[16],inactive
same,outcome,[2],inactive
same,outcome,[3],inactive
same,outcome,[17],inactive
